Reference: PubChem BioAssay (NCI)
The panel holds about 83,000 compounds, 20% with a hit somewhere; the sample as a whole holds those more often.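 Single-concentration screen, 48 h exposure, 96-well plates. Endpoint: percent growth. Below 10 = active.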 Activity calls are given as the source filed them.

Legend:
Assay in all cases: NCI-60 one-dose screen, 48 h (100 = growth as untreated, 0 = no growth, -100 = all killed)
Conditions in all cases: 10 µM unless noted
NCI-H23 lung = system: NCI-H23 lung
NCI-H226 lung = system: NCI-H226 lung
NCI-H322M lung = system: NCI-H322M lung
NCI-H460 lung = system: NCI-H460 lung
HOP-92 NSCLC = system: HOP-92 NSCLC
NCI-H522 lung = system: NCI-H522 lung
A549/ATCC NSCLC = system: A549/ATCC NSCLC
COLO 205 colon = system: COLO 205 colon
DU-145 prostate = system: DU-145 prostate
K-562 leukemia = system: K-562 leukemia
MALME-3M melanoma = system: MALME-3M melanoma
MDA-MB-231 breast = system: MDA-MB-231 breast
RXF 393 renal = system: RXF 393 renal
SF-268 CNS = system: SF-268 CNS
SF-295 CNS = system: SF-295 CNS
SF-539 CNS = system: SF-539 CNS
UACC-257 melanoma = system: UACC-257 melanoma
M14 melanoma = system: M14 melanoma
HOP-62 NSCLC = system: HOP-62 NSCLC
786-0 renal = system: 786-0 renal

Measured: growth

Cn1ccc2c1CC1CN(Cc3ccco3)C(=O)C1C2C(=O)O (stereo not drawn)
inactive: NCI-H23 lung 94.3% | NCI-H226 lung 103% | NCI-H322M lung 99.3% | NCI-H460 lung 102% | HOP-92 NSCLC 99.4% | NCI-H522 lung 92.3% | A549/ATCC NSCLC 98% | COLO 205 colon 117% | DU-145 prostate 89.2% | K-562 leukemia 97.4% | MALME-3M melanoma 98.5% | MDA-MB-231 breast 97.1% | RXF 393 renal 111% | SF-268 CNS 92.6% | SF-295 CNS 100% | SF-539 CNS 96.3% | UACC-257 melanoma 97% | M14 melanoma 103%

COc1ccc(-c2nc(S(=O)(=O)c3ccccc3)c(S(=O)CC(=O)N3CCC(C)CC3)o2)cc1 (stereo not drawn)
inactive: NCI-H23 lung 54.1% | NCI-H226 lung 80.3% | NCI-H322M lung 73.2% | HOP-62 NSCLC 76.6% | 786-0 renal 10.3% | COLO 205 colon 48.7% | DU-145 prostate 42.5% | MDA-MB-231 breast 24.7% | RXF 393 renal 17.2% | SF-268 CNS 62.5% | SF-295 CNS 92.9% | SF-539 CNS 40.4% | UACC-257 melanoma 65.9% | M14 melanoma 35.1%
active: HOP-92 NSCLC -22.6% | NCI-H522 lung -86.6% | MALME-3M melanoma -16.6%

CC(=O)O[C@H]1Cc2c([nH]c3ccccc23)[C@@H](c2ccc(Cl)cc2)N1C(=O)CCNC(C)(C)C
inactive: NCI-H23 lung 84.5% | NCI-H226 lung 69% | NCI-H322M lung 65.9% | NCI-H460 lung 37.5% | HOP-92 NSCLC 14.1% | NCI-H522 lung 63.9% | A549/ATCC NSCLC 76.3% | 786-0 renal 53.1% | COLO 205 colon 53.7% | DU-145 prostate 65.2% | RXF 393 renal 39.6% | SF-268 CNS 61.3% | SF-295 CNS 68.3% | SF-539 CNS 40.1% | UACC-257 melanoma 65.1%
active: K-562 leukemia 8.71% | MALME-3M melanoma -37.8% | MDA-MB-231 breast -26% | M14 melanoma -0.737%

CCN(CC)CCOc1ccc(NC(=O)C(C(C)C)N2C(=O)/C(=C/c3ccc(Br)cc3)SC2=S)cc1 (stereo not drawn)
inactive: NCI-H23 lung 94.6% | NCI-H226 lung 90% | NCI-H322M lung 99.8% | NCI-H460 lung 16.2% | HOP-92 NSCLC 78.8% | NCI-H522 lung 96.3% | A549/ATCC NSCLC 16.6% | COLO 205 colon 92.1% | DU-145 prostate 73% | MDA-MB-231 breast 50.7% | RXF 393 renal 71.6% | SF-268 CNS 76.6% | SF-295 CNS 101% | SF-539 CNS 88.2% | UACC-257 melanoma 93.5% | M14 melanoma 75.8%
active: K-562 leukemia -64.8% | MALME-3M melanoma -34.4%

COc1cc(C(=O)Nc2cc3c(cc2Oc2cc(C)cc(C)c2)C(=O)N(C)[C@@H](CC(=O)N(C)O)C(=O)N3)c(Br)c(OC)c1OC
active: NCI-H23 lung -20.4% | NCI-H226 lung -17.2% | NCI-H322M lung -32.5% | HOP-62 NSCLC -15.7% | NCI-H522 lung -43.1% | A549/ATCC NSCLC -4.48% | 786-0 renal -38.5% | COLO 205 colon -17.9% | DU-145 prostate -31.7% | MALME-3M melanoma -55.3% | MDA-MB-231 breast -34.3% | RXF 393 renal -56.7% | SF-268 CNS -27.1% | SF-295 CNS -34.6% | SF-539 CNS -46.7% | UACC-257 melanoma -12.4% | M14 melanoma -88.2%

C#Cc1cccc(NC(=O)Nc2cccc(NC(=O)CCl)c2)c1
active: NCI-H23 lung -82.8% [8.25 µM] | NCI-H226 lung -12.1% [8.25 µM] | NCI-H460 lung -32.2% [8.25 µM] | HOP-92 NSCLC -53.1% [8.25 µM] | NCI-H522 lung -37.5% [8.25 µM] | 786-0 renal -65.1% [8.25 µM] | COLO 205 colon -51.3% [8.25 µM] | MALME-3M melanoma -50.2% [8.25 µM] | MDA-MB-231 breast -61% [8.25 µM] | RXF 393 renal -48.7% [8.25 µM] | SF-268 CNS -2.2% [8.25 µM] | SF-539 CNS -95.2% [8.25 µM] | M14 melanoma 6.26% [8.25 µM]
inactive: NCI-H322M lung 88.9% [8.25 µM] | A549/ATCC NSCLC 56.8% [8.25 µM] | DU-145 prostate 44.4% [8.25 µM] | SF-295 CNS 45% [8.25 µM] | UACC-257 melanoma 48.7% [8.25 µM]

OCc1cnccc1NCCCCOc1ccc(Oc2ccccc2)cc1
inactive: NCI-H23 lung 46.6% | NCI-H226 lung 70.1% | NCI-H322M lung 94.7% | HOP-62 NSCLC 72.1% | NCI-H522 lung 62.9% | A549/ATCC NSCLC 78.3% | 786-0 renal 56.8% | DU-145 prostate 80.2% | MALME-3M melanoma 58% | MDA-MB-231 breast 62.6% | RXF 393 renal 66.1% | SF-268 CNS 80.9% | SF-295 CNS 51.5% | SF-539 CNS 67.3% | UACC-257 melanoma 54.5% | M14 melanoma 53.6%
active: COLO 205 colon -10.4%

O=S(=O)(NCCNc1nccc(-c2c(-c3cccc(O)c3)nc3occn23)n1)c1ccc(C(F)(F)F)cc1
active: MALME-3M melanoma 7.76%
inactive: NCI-H23 lung 102% | NCI-H226 lung 106% | NCI-H322M lung 108% | NCI-H460 lung 94.9% | HOP-92 NSCLC 92.6% | NCI-H522 lung 94.6% | A549/ATCC NSCLC 94.8% | 786-0 renal 101% | COLO 205 colon 44.1% | DU-145 prostate 108% | K-562 leukemia 97.2% | MDA-MB-231 breast 90.7% | RXF 393 renal 101% | SF-268 CNS 97.3% | SF-295 CNS 107% | SF-539 CNS 114% | UACC-257 melanoma 61.1% | M14 melanoma 38.9%

COC1=CC(=O)c2ccccc2C1=O
inactive: NCI-H23 lung 48.9% | NCI-H226 lung 104% | NCI-H322M lung 94.9% | NCI-H460 lung 106% | HOP-92 NSCLC 127% | NCI-H522 lung 77.8% | A549/ATCC NSCLC 97.4% | 786-0 renal 105% | COLO 205 colon 117% | DU-145 prostate 88.8% | MALME-3M melanoma 72.4% | MDA-MB-231 breast 99.1% | RXF 393 renal 118% | SF-268 CNS 102% | SF-295 CNS 104% | SF-539 CNS 124% | UACC-257 melanoma 59.9% | M14 melanoma 87.2%

Cn1ccnc1C(=O)/C=C/c1ccc(CC(=O)Nc2ccc(F)cc2)cc1
inactive: NCI-H23 lung 27.8% | NCI-H226 lung 82.5% | NCI-H322M lung 42.8% | HOP-92 NSCLC 71% | NCI-H522 lung 16.9% | A549/ATCC NSCLC 38.2% | 786-0 renal 30.4% | COLO 205 colon 41.6% | MALME-3M melanoma 90.4% | MDA-MB-231 breast 30.1% | RXF 393 renal 35.6% | SF-268 CNS 10% | SF-295 CNS 37.1% | UACC-257 melanoma 85.3% | M14 melanoma 81.1%
active: DU-145 prostate -15.6% | K-562 leukemia 5.72% | SF-539 CNS 2.33%

C=C(C)[C@@H]1CC[C@]2(CN)CC[C@]3(C)[C@H](CC[C@@H]4[C@@]5(C)CCCNC(C)(C)[C@@H]5CC[C@]43C)[C@@H]12
active: NCI-H322M lung -42.7% | NCI-H460 lung -78.3% | HOP-92 NSCLC -29.4% | NCI-H522 lung -31% | A549/ATCC NSCLC -68.4% | 786-0 renal -97.2% | COLO 205 colon -71.2% | DU-145 prostate -53.5% | K-562 leukemia -56.1% | MALME-3M melanoma -70.5% | MDA-MB-231 breast -79.7% | RXF 393 renal -87.4% | SF-295 CNS -59.6% | SF-539 CNS -31.8% | M14 melanoma -77.7%
inactive: NCI-H23 lung 10.5% | NCI-H226 lung 53.9% | SF-268 CNS 22.9% | UACC-257 melanoma 46.3%
